From PubChem BioAssay AID602247 (The Scripps Research Institute Molecular Screening Center, 2012)
About 80 (0.02%) of roughly 360,000 compounds were called active. This excerpt belongs to a sample that is enriched for actives. Unmarked numbers belong to inactive results.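 The calls were made as follows: active = activation above the run cutoff, the mean activation of all test compounds plus 3 SD (cut at about 40% in these data); inactive = the rest.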

assay: nonselective calcium activators in parental CHO-K1 cells, primary screen, counter-screen for M1 PAM project, cell-based, Fluo-8 calcium fluorescence, full deck, 1536-well (AID 602247); conditions: parental CHO-K1, ATP EC20, Fluo-8 calcium fluorescence; at 3 µM; hits give high values; 0% at ATP EC20, 100% at ATP max;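 also: peak over basal fluorescence ratio in a 140 s read after ATP addition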

**Q.** Which activation does the source give for Cc1ccc(N2C(=O)CC(N3CCSCC3)C2=O)c(C)c1 (stereo not given) here?
**A.** 0.16%

**Q.** With Cc1ccc(SCCN2C(=O)NC(C)(C)C2=O)cc1 as the molecule, how does the activation read?
**A.** 11.2%

**Q.** Which activation does the source give for CCN1C(=NCC(C)C)N[C@@H](CCc2ccccc2)[C@H](C(=O)NCC(C)C)[C@H]1C here?
**A.** 8.06%

**Q.** Which activation does the source give for CCOP(=O)(OCC)C(Cc1ccccc1)N=C(c1ccccc1)c1ccccc1 (stereo not given) here?
**A.** 19.7%

**Q.** Which activation does the source give for COc1cc(OC)cc(C(=O)NNC(=O)CNC(=O)c2ccc(Br)o2)c1 here?
**A.** -26.2%

**Q.** With Cc1ccc(C(=O)O)cc1N1C(=O)CCCC1=O as the molecule, how does the activation read?
**A.** 17.6%

**Q.** For Cc1ccc(NC(=O)NC(=O)N(C2CCCCC2)S(=O)(=O)c2ccccc2)cc1, which activation is on record?
**A.** 15.3%

**Q.** Which activation does the source give for NC(=O)c1ncn([C@@H]2O[C@H](CN=C3NS(=O)(=O)c4ccccc43)[C@@H](O)[C@H]2O)n1 here?
**A.** 12.9%

**Q.** With Cc1cccc(N2C(=O)C3C(c4ccccc4)OC4(C(=O)c5ccccc5C4=O)C3C2=O)c1 (stereo not given) as the molecule, how does the activation read?
**A.** 10.9%

**Q.** Which activation does the source give for Cc1nc2ccccn2c(=O)c1NC(=O)c1ccc(Br)o1 here?
**A.** 7.36%

**Q.** For COc1ccc(NC(=O)c2sc(N3CCOCC3)nc2-c2ccccc2)c(OC)c1, which activation is on record?
**A.** 44.6% (active)

**Q.** Which activation does the source give for O=C(CSCc1ccccc1Cl)NNC(=O)c1ccccc1 here?
**A.** 2.85%

**Q.** For COCCNC(=O)CSc1nc2c(n1-c1ccccc1)CCCC2, which activation is on record?
**A.** 10.3%

**Q.** For S=C(Nc1ccc2c(c1)OCO2)N1CCCC1, which activation is on record?
**A.** 12.1%

**Q.** With CCC(C(=O)Nc1ccc(C(C)C)cc1)c1ccccc1 (stereo not given) as the molecule, how does the activation read?
**A.** 7.1%

**Q.** For O=S(=O)(NCc1ccc2c(c1)OCO2)c1cccc2nsnc12, which activation is on record?
**A.** -1.4%

**Q.** Which activation does the source give for CN[C@H](C(=O)NC[C@H]1O[C@@H](n2cnc3c(N)ncnc32)[C@H](O)[C@@H]1O)[C@@H](C)OCc1ccccc1 here?
**A.** 11.7%

**Q.** With Cc1ccc(/C=C2\CCn3c2nc2cc(C(=O)O)ccc2c3=O)c(C)c1 as the molecule, how does the activation read?
**A.** 17.1%

**Q.** For COc1ccc(C)cc1N(CC(=O)N1CCCC1)S(=O)(=O)c1ccccc1, which activation is on record?
**A.** 9.46%

**Q.** For CCOC(=O)c1c(C)n(C)c2ccc(OC)c(NC(=O)CN3CCC4(CC3)OCCO4)c12, which activation is on record?
**A.** 7.82%

**Q.** For COc1ccc(C2/C=C\CN(S(=O)(=O)c3cccs3)CC(=O)N2Cc2ccc(F)cc2)cc1 (stereo not given), which activation is on record?
**A.** -11.5%

**Q.** For CCCN1CNC(=S)N(CCc2ccccc2)C1, which activation is on record?
**A.** -4.97%

**Q.** With COc1ccc(C(=O)N2CCC(C(=O)Nc3ccc(C)cc3)CC2)cc1 as the molecule, how does the activation read?
**A.** 28.6%

**Q.** For COc1cccc(CN2CCC(C(=O)NC(c3ccc4c(c3)OCO4)c3ccccn3)CC2)c1 (stereo not given), which activation is on record?
**A.** 12.4%

**Q.** For COC(=O)Cn1cnc2scc(-c3ccc(C)c(C)c3)c2c1=O, which activation is on record?
**A.** 12.6%
